MEKK3 PB1 HTS: modulators (inhibitors or enhancers) of MEK5 binding to human MEKK3 PB1 domain. Q99759. bead-based flow cytometry, Alexa488-MEK5 binding to MEKK3; actives lie on both sides; 0 = blocked by unlabeled MEK5, 100 = vehicle. 290,000 compounds, 1.4% hits. binding response (% of control), % at 10 µM. AID 1529;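 active means binding response more than 3 SD above or below the average of its plate-row segment, actives on both sides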;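 further: Alexa488 bead fluorescence after subtracting the streptavidin-only scavenger bead signal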
Target sequence (Q99759 whole entry, looked up, the tested form may be a part): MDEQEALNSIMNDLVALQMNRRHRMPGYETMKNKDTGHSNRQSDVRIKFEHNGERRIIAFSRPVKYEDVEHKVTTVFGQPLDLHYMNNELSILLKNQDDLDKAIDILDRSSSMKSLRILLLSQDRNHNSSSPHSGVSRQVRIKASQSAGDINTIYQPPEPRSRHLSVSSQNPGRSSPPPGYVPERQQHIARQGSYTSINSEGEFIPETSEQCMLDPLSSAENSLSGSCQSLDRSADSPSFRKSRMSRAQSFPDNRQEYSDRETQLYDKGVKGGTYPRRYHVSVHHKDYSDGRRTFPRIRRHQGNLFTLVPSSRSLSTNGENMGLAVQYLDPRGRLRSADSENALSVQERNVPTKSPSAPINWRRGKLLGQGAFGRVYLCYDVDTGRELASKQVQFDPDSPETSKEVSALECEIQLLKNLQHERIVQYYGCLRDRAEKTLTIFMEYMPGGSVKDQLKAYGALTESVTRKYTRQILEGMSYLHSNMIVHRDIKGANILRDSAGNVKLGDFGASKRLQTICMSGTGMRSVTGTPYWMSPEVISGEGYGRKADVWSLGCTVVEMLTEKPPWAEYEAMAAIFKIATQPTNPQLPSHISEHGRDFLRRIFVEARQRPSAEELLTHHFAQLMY
MEKK2mut PB1 HTS: signal of MEK5 binding to mutant human MEKK2 PB1 domain; bead flow cytometry, Alexa488-MEK5 binding to MEKK2 mutant; percent response, % at 10 µM; 290,000 compounds, 0.35% hits; AID 1530; in the data active means percent response above about 24%, passing the limit was not always enough
Pf gamet viab: kills late stage P. falciparum gametocytes; P. falciparum stage V gametocytes, ATP luminescence, 24 h; inhibition, % at 10.9 µM; 150,000 compounds, 0.065% hits;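 active means inhibition above the mean plus 3 SD of compounds within the control limits, set per campaign, cut at about 38% in these data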;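 further: 0% = DMSO wells and 100% = medium only without gametocytes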
MEKK2 WT-MEK5: raises or lowers MEK5 binding to wildtype human MEKK2 PB1 domain. Q9Y2U5. bead flow cytometry, Alexa488-MEK5 binding to MEKK2 WT; actives lie on both sides. binding response (% of control), % at 10 µM. 290,000 compounds, 1.1% hits. AID 1531; in the data active means binding response below about 67% or above about 130%
Arbovirus inh: blocks arbovirus infection. arbovirus infection cell-based antiviral screen. inhibition, % at 10 µM. 200,000 compounds, 0.37% hits; in the data active means inhibition above about 30%
MEKK2wt confirm: raises or lowers MEK5 binding to wildtype human MEKK2, retest. shares compounds with MEKK3 PB1 HTS. bead flow cytometry, Alexa488-MEK5 binding to MEKK2 WT; actives lie on both sides. binding response (% of control), % at 10 µM. 5,900 compounds, 2.4% hits. AID 1892; in the data active means binding response below about 16% or above about 210%; inactive means in between
MEKK2mut-MEK5: signal of MEK5 binding to mutant human MEKK2, retest. AID 1893. 5,900 compounds, 2% hits. shares compounds with MEKK3 PB1 HTS. percent response, % at 10 µM. bead flow cytometry, Alexa488-MEK5 binding to MEKK2 mutant; in the data active means percent response mostly above about 71%, no sharp cut-off; inactive means mostly below about 38%;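 further: higher means compound restores mutant binding toward wildtype level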
MEKK3-MEK5 inh: MEKK3-MEK5 PB1 inhibition, single concentration confirmation; shares compounds with MEKK3 PB1 HTS; bead flow cytometry, Alexa488-MEK5 binding to MEKK3; stronger effect = lower value; binding response (% of control), % at 10 µM; 5,900 compounds, 1.8% hits;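 active means binding response below 72% of control, or above a set upper limit, though filed actives all read lower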;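 further: 100% = DMSO only wells and 0% = binding blocked by excess unlabeled MEK5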
Numbers without * were called inactive; . = no result shown; [ ] = remark or other dose. Shown are actives, neighbours in structure and some others; about 2.4% of the full set was active somewhere.

SMILES | MEKK3 PB1 HTS | MEKK2mut PB1 HTS | Pf gamet viab | MEKK2 WT-MEK5 | Arbovirus inh | MEKK2wt confirm | MEKK2mut-MEK5 | MEKK3-MEK5 inh
COc1ccc2c(c1)c(C(=O)CN1CCN(C)CC1)c(C)n2Cc1ccccc1 | 103 | 23 | 4 | 141* | 5 | 163 | 53 | 108
COc1cccc(-c2nn(CCC#N)cc2C(=O)Nc2ccccc2Cl)c1 | 105 | 1 | -1 | 104 | . | . | . | .
CCS(=O)(=O)NCc1nnc2n1-c1ccc(Br)cc1C(c1ccccc1Cl)=NC2 | . | . | -10 | . | . | . | . | .
C/C(=N\NC(=O)c1ccccc1)c1c(O)n(Cc2ccccc2)c(=O)[nH]c1=O | 101 | 4 | 6 | 101 | . | . | . | .
OC(c1ccccc1)(c1ccccc1)C1CCNCC1 | 101 | 9 | . | 136* | 8 | 105 | 7 | 101
Cc1nn(Cc2ccccc2)c(C)c1C(=O)OCC(=O)Nc1cc(S(C)(=O)=O)ccc1Cl | 92 | -8 | . | 80 | 4 | . | . | .
CN(C)c1ccc(/C=C/c2cc[n+](C)c3ccccc23)cc1 | 70*[inhibitor] | -31 | 30 | . | 4 | 95 | -4 | 87
O=C1C2CCCN2C(c2ccc(Cl)c(Cl)c2)N1c1ccccn1 (stereo not given) | 110 | 5 | . | 112 | 5 | . | . | .
CN[C@@H]1C[C@@H](c2ccc(Cl)c(Cl)c2)c2ccccc21 | 106 | 11 | . | 142* | -22 | 133 | 11 | 106
COC(=O)C(O)(c1ccc(NC(=S)NC(=O)c2ccc(Cl)cc2Cl)c(C)c1)C(F)(F)F (stereo not given) | 107 | -1 | -31 | 97 | 21 | . | . | .
CC[C@H]1CC2CN3CCc4c([nH]c5cc(OC)ccc45)[C@](C(=O)OC)(C2)[C@H]13 | 101 | 3 | . | 103 | . | . | . | .
C#CCN(C)C(C)Cc1ccccc1 (stereo not given) | 69*[inhibitor] | 3 | . | 61*[inhibitor] | 0 | 99 | -6 | 100
Cc1cccc(C(O)(C(=O)NNC(=O)CN2CCN(C)CC2)c2cccc(C)c2)c1 | 90 | 1 | -6 | 98 | 5 | . | . | .
O=C1C2CCCN2C(c2cccc(Cl)c2)N1c1ccccn1 (stereo not given) | 0.0*[inhibitor] | -17 | 4 | 0.0*[inhibitor] | -4 | 102 | 2 | 101
COc1cc(C)c(CNCCc2c[nH]c3ccccc23)cc1C | 102 | 26* | . | 123 | . | 82 | -3 | 69*
COC(=O)C1=Nc2ccccc2/C1=C\c1c(O)n(C)c(=O)n(C)c1=O | 74*[inhibitor] | -30 | -20 | 55*[inhibitor] | . | 98 | -4 | 100
CCOC(=O)C1(CCCc2ccccc2)CCN(C2CCC2)CC1 | 103 | 11 | . | 114 | 1 | . | . | .
Cc1cc(C(=O)C[N+]23CCN(CC2)CC3)c(C)n1-c1ccc(Br)cc1 | 146* | 12 | -31 | 158* | 0 | 120 | 15 | 106
COC/C=C1\CN2C3C[C@@H]1[C@H]1COC4=Nc5cc(OC)c(OC)c(OC)c5[C@@]43C[C@@H]12 | 104 | 2 | . | 101 | . | . | . | .
COc1ccc(CCN(C)Cc2c(F)cccc2F)cc1OC | 103 | 5 | 5 | 107 | -4 | . | . | .
Cn1c(O)c(/C=C2\C=Nc3ccccc32)c(=O)n(C)c1=O | 106 | 6 | -22 | 105 | . | . | . | .
Cc1ccc2[nH]c(C)c(CCNCc3ccco3)c2c1 | 103 | 13 | . | 127 | . | . | . | .
CC(=O)Nc1ccccc1C(=O)OCc1ccccc1F | 97 | -1 | -8 | 96 | -9 | . | . | .
CC(C)OP(=O)(OC(C)C)C(O)c1ccc(Br)cc1 (stereo not given) | 149* | -1 | . | 108 | -1 | 105 | 2 | 104
CC(=O)O[C@@H]1[C@H]2CC[C@@H]3[C@]1(C[C@@H](OC(C)=O)[C@@]1(O)C([C@@H]4O[C@@H]4C1(C)C)[C@]3(C)O)C[C@@]2(C)O (stereo not given in full) | 96 | 5 | 4 | 103 | 7 | . | . | .
SMILES | MEKK3 PB1 HTS | MEKK2mut PB1 HTS | Pf gamet viab | MEKK2 WT-MEK5 | Arbovirus inh | MEKK2wt confirm | MEKK2mut-MEK5 | MEKK3-MEK5 inh
Cc1nn(Cc2ccccc2)c(Cl)c1C(=O)OCC(=O)N1CCCC1 | 99 | -1 | . | 97 | -8 | . | . | .
O=C(Cc1cc(=O)[nH]c(=O)[nH]1)N1CCN(CCO)CC1 | 108 | 10 | . | 107 | 0 | . | . | .
CCOP(=O)(OCC)c1ccc(O)cc1 | 104 | 8 | 13 | 106 | 5 | . | . | .
c1ccc(C2N3CCCN23)cc1 (stereo not given) | 108 | 8 | . | 112 | -3 | . | . | .
C[C@@]12N[C@@H](Cc3ccccc31)c1ccccc12 | 99 | 0 | . | 101 | . | . | . | .
C=CCN1C(=O)NC(=O)/C(=C/c2cc3c4c(c2)CCCN4CCC3)C1=O | 93 | 8 | 15 | 26*[inhibitor] | 6 | 89 | -15 | 98
Cc1ccccc1-n1c(C)nc2sccc2c1=O | 2.0*[inhibitor] | -18 | . | 3.0*[inhibitor] | 1 | 106 | 6 | 106
Cc1nn(Cc2ccccc2Cl)c(C)c1C(=O)OCC(=O)NC1CCCC(C)C1C (stereo not given) | 141* | 1 | -21 | 104 | -3 | 103 | -1 | 101
CC/C(=N\NC(=O)Nc1ccccc1)c1c(O)n(Cc2ccccc2)c(=O)[nH]c1=O | 132* | 27 | -12 | 118 | . | 94 | 0 | 101
ON1C2CCCCC2N(O)C1c1ccccc1 (stereo not given) | 22*[inhibitor] | -33 | 9 | 33*[inhibitor] | -4 | 103 | 3 | 103
CC(C)(C)C(=O)NC1CCSC1=O (stereo not given) | 99 | -2 | -29 | 99 | 11 | . | . | .
CCOc1c(Cl)cc(CNCCc2c[nH]c3ccccc23)cc1OC | 102 | 38 | 13 | 156* | -31 | 127 | 13 | 102
